Screens deposited in PubChem by National Center for Advancing Translational Sciences (NCATS).
VDR inhibitor: blocks the human vitamin D receptor; P11473; VDR-SRC2-3 peptide fluorescence polarization, 2 h; Potency, µM, for inactives: max response, negative = inhibition, actives largely listed as inhibitors; 400,000 tested, 0.93% active
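Inhibition of the VDR/SRC2-3 peptide interaction is quantified by fluorescence polarization. Compounds (23 nl, pintool) incubate with the reagents for 2 hours at ambient room temperature.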
TDP1 cell CPT: growth inhibition of DT40 Tdp1-/-;hTDP1 cells with camptothecin (screen for TDP1 inhibitors); chicken DT40 Tdp1-/-;hTDP1 cells + 20 nM CPT, ATP luminescence, 48 h; Potency, µM (doses to about 46.2 µM), without a hit: at the highest dose activity change, negative = growth inhibition, hits mostly inhibitors; 420,000 tested, 12% active; also: nearly all actives have a fitted effect of over 55% in size
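Chicken DT40 Tdp1-/- cells stably complemented with human TDP1 were seeded at 400 cells/well in medium containing 20 nM camptothecin, exposed to pin-transferred compounds, and grown at 37 °C for at least 48 hr. Viability was read as ATP luminescence.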
PLK1 PBD inh: blocks phosphopeptide binding to human PLK1 polo-box domain; Plk1 PBD binding of FITC phosphopeptide, fluorescence polarization; Potency, µM, without a hit: max response, negative = inhibition, hits mostly inhibitors; 360,000 tested, 2.8% active; also: series mostly up to about 57 µM; nearly all actives have a fitted effect of over 65% in size
DT40 TDP1 no CPT: qHTS for Inhibitors of human tyrosyl-DNA phosphodiesterase 1 (TDP1): qHTS in cells in absence of CPT; Potency, µM (titrated, usually from 46.2 µM), inactives show at the top dose activity change, negative = growth inhibition, usual class: inhibitors; DT40 Tdp1-/- hTDP1 cells, no CPT, ATP luminescence, 48 h; 420,000 tested, 15% active; also: nearly all actives have a fitted effect of over 55% in size
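Compound effects on proliferation are scored in DT40 Tdp1-/-;hTDP1 cells in the absence of CPT. ATP levels (CellTiter-Glo luminescence) are recorded after a ≥48 hr, 37 °C incubation.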
TDP1 inh: inhibitors of human tyrosyl-DNA phosphodiesterase TDP1. recombinant TDP1, AlphaScreen DNA substrate cleavage. Potency, µM (doses to about 130 µM), for inactives: top-dose activity change, negative = inhibition, hits mostly inhibitors. 350,000 tested, 0.28% active. AID 485290; also: nearly all actives have a fitted effect of over 40% in size
Target sequence (Q9NUW8 whole entry, looked up): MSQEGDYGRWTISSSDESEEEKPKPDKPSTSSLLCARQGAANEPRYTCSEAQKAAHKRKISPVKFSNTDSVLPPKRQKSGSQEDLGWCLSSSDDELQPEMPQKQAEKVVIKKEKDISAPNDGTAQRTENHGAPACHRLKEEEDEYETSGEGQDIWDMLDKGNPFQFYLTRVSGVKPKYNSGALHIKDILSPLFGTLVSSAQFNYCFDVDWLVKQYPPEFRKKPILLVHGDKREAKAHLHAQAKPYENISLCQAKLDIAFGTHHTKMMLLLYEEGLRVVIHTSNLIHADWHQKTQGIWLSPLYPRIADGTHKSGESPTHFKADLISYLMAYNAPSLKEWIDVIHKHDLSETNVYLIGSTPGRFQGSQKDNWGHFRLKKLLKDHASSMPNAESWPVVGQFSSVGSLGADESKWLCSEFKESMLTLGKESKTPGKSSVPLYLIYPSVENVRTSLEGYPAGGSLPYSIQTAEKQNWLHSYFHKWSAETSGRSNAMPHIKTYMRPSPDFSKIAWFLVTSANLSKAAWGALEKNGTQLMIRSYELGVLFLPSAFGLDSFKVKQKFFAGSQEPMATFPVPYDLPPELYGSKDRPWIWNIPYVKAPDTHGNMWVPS
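Recombinant human Tdp1 (E. coli-expressed, 1 nM final) preincubated with compounds 15 min at room temperature, then 5'-biotin/3'-phosphotyrosine-FITC DNA substrate (15 nM final) added for 5 min. AlphaScreen beads (10 ug/ml final) added 10 min; cleavage lowers signal.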
KAT2A inh: GCN5L2 (KAT2A) acetyltransferase inhibition | Q92830 | GCN5L2 HAT assay, ThioGlo1 CoA-SH fluorescence | Potency, µM (top dose mostly 58.9 µM), without a hit: top-dose activity change, negative = inhibition, usual class: inhibitors | 390,000 tested, 0.21% active | AID 504327
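Compounds, pin-transferred from DMSO stocks, meet 20nM GCN5L2 for 15 min before the reaction begins with H3(1-25) peptide (75uM) and acetyl-CoA (70uM). Thiol-reactive ThioGlo1 reports CoA release over 20 min at room temperature.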
Starred values were filed as active, the others as inactive; u = inconclusive; x = no result given; ! = a repeat was not active; [ ] = dose if it differs, or a comment. Sampled rows, rich in hits. Any-hit rate of the full collection: about 18%. Calls follow the shape of the dose curve; as a rule, active = well fitted curve in the direction sought with a large enough effect; inconclusive = small, poorly fitted or top-dose-only effect, or another doubt; inactive = no such curve, though single readings can be large; an effect the other way counts as inactive or inconclusive. % is scaled to controls: 0 for no effect and ±100 for the full control effect; potency is read from the fitted curve at half-maximal effect.

SMILES	VDR inhibitor	TDP1 cell CPT	PLK1 PBD inh	DT40 TDP1 no CPT	TDP1 inh	KAT2A inh
O=C(O)COc1ccc(/C=N/NC(=O)c2cn(-c3ccccc3)nc2-c2ccccc2)cc1	-4.9%	u	-10.5%	u	-1.9%	-5.6%
COc1cccc(NC(=S)NC2CC(C)CC(C)(C)C2)c1 (centres undefined)	x	20.6µM*	0.4%	23.1µM*	x	x
NC(=O)c1cc2c3ccccc3ccn2c1-c1ccccc1	u	0.184µM*	u	0.206µM*	10.0%	-3.1%
Cc1ccc(S(=O)(=O)N2CCC(C(=O)N3CCCCCCC3)CC2)cc1C	x	16.4µM*	-17.1%	u	x	x
CC(C)c1cc(Cn2c3ccccc3c(=O)n2C(C)Cn2cc(CCc3ccccc3)nn2)on1 (centres undefined)	x	-8.5%	-2.3%	-27.3%	x	x
Cc1cc2oc(C(=O)Nc3sc4c(c3C(=O)NCC3CCCO3)CCC4)cc(=O)c2cc1C (centres undefined)	-0.4%	9.1%	x	-20.4%	1.2%	1.3%
CC[n+]1c(/C=C/Nc2ccccc2)sc2ccccc21	20.8%	5.8µM*	-13.9%	2.91µM*	7.1%	-5.2%
Cc1ccc(Cl)cc1N1CCN(CCNC(=O)Nc2ccc(Cl)cc2)CC1	-6.7%	11.6µM*	x	u	0.0%	-15.4%
CC(C)Oc1ccc(C(=O)N2CCC(c3nc4ccccc4o3)CC2)cc1	-3.0%	u	x	18.4µM*	6.8%	-5.2%
CC1(OC(=O)CCc2ccccc2)C(=O)C=C2C=C(c3ccc(C#N)cc3)N(C3CCCCC3)C=C2C1=O (centres undefined)	u	25.9µM*	-14.6%	u	6.3%[21 µM]	-2.3%
O=C(C[C@@H]1C/C=C\C[C@H](NC(=O)OCC2c3ccccc3-c3ccccc32)C(=O)OC[C@H]2CCCN2C1=O)NCCO	-31.8%	u	-13.0%	u	-4.9%	-3.5%
CN1CCN(C(=O)CCN2C(=O)/C(=C\c3ccc(Cl)cc3Cl)SC2=S)CC1	1.7%	14.6µM*	42.3µM*	11.6µM*	3.7%	-10.4%
COc1ccc(C2=NCCn3nc4cc(OC)ccc4c32)cc1	-30.5%	u	-15.9%	u	2.7%	-5.3%
CCCCN(C(=O)c1ccc2c(c1)OCO2)c1ccccc1	-20.3%	u	u	16.4µM*	0.0%	-1.1%
CCNc1nc2c(c(=O)n(C)c(=O)n2C)n1Cc1ccc(F)cc1	7.6%	2.06µM*	x	1.03µM*	11.6%	-9.0%
Cc1cc(-c2ccnc(-n3ncc(C(=O)N4CCCCC4c4cccnc4)c3C3CC3)n2)c(C)s1 (centres undefined)	x	8.4%[9.04 µM]	x	-3.0%	x	x
CCC(C)[C@H]1CNCCN1CCc1cccc(F)c1 (some centres undefined)	-4.6%	-18.8%	-2.5%	-12.0%	-11.6%	-3.9%
O=C(O)c1cc2cc(F)ccc2[nH]1	11.7%	-22.1%	0.2%	-18.2%	89.1µM*!	-1.6%
COc1ccc(NC(=O)Cn2c(=O)n(Cc3ccc4c(c3)OCO4)c(=O)c3ccc(C(=O)NC4CCCCC4)cc32)cc1	-11.0%	8.2µM*	x	7.31µM*	0.0%	0.2%
O=C(NCCc1ccccn1)c1cc(-c2ccccc2Cl)nc2ccccc12	u	-29.7%	-10.3%	18.4µM*	-0.6%	46.6%
O=C(CCNc1ccc(F)cc1)c1cc2ccccc2o1	u	8.2µM*	-15.2%	16.4µM*	7.7%	3.2%
O=C(NC(Cc1ccccc1)C(=O)N1CCCCC1)c1ccccc1 (centres undefined)	-3.9%	1.3%	-1.6%	-3.7%	x	-9.4%
COc1ccc(NC(=O)Nc2nc(C(N)C3CCCCC3)cs2)cc1 (centres undefined)	x	u	1.2%	u	x	x
COc1ccc(NC(=O)CSc2ccc3nc(-c4ccccc4)cn3n2)cc1OC	4.5%	-20.5%	x	-21.7%	2.7%	-11.5%
O=C(Nc1ccc(OC(F)F)cc1)c1ccccn1	3.5%	3.8%	-3.7%	2.7%	-2.6%	-5.1%
SMILES	VDR inhibitor	TDP1 cell CPT	PLK1 PBD inh	DT40 TDP1 no CPT	TDP1 inh	KAT2A inh
COc1cc(CNc2ccc(N3CCCC3)cc2)ccc1OCc1ccccc1F	79.4µM*	3.66µM*	-14.8%	4.61µM*	5.5%	-2.4%
Cc1nc2sc(C(=O)NCc3ccc(Cl)cc3)c(NC(=O)c3ccccc3)c2c(C)c1C	-7.6%	13µM*	x	u	-1.9%	2.9%
CC(=O)Nc1ccc(O)c(-c2nc3ccccc3s2)c1	-17.8%	-8.6%	0.3%	u	3.5%	u
CN1C(C(=O)c2ccccc2)=C(NC(=O)c2ccc(F)cc2)c2ccccc2S1(=O)=O	-12.2%	u	x	u	x	-22.8%
CC1(Cc2cc(Cl)ccc2C(F)(F)F)C(=O)Nc2ccc(OC(F)(F)F)cc21 (centres undefined)	x	23.1µM*	-7.5%	13µM*	x	x
O=C(c1ccco1)N1CCN(c2ncnc3scc(-c4cccs4)c23)CC1	-6.0%	18.4µM*	-9.6%	13µM*	5.6%	-6.3%
Cn1nc(C(=O)N2CCN(c3ccc(F)cc3)CC2)c2c1-c1ccccc1SC2	-8.1%	-3.0%	x	-0.7%	14.3%	-18.9%
Cc1ccc2ccccc2c1NC(=O)CNCc1ccccc1	x	-8.4%	-3.0%	u	x	x
CCOC(=O)c1cnc2c(OC)cccc2c1N1CCN(c2ccccc2F)CC1	-3.8%	18.4µM*	x	18.4µM*	3.2%	-5.5%
Cc1oc(-c2cccc(Cl)c2)nc1CSCC(=O)O	7.3%	16.4µM*!	-4.5%	29.1µM*!	7.8%	1.6%
CCn1cc(CNC(=O)c2cc(-c3ccc(C)c(C)c3)nc3ccccc23)c(C)n1	-12.9%	14.6µM*	x	16.4µM*	1.1%	-8.4%
Cc1ccc(CCNC(=O)c2cc(S(=O)(=O)N3CCCCC3)c[nH]2)cc1	-20.7%	-10.9%	2.2%	-24.8%	x	-6.2%
Nn1c(SCC(=O)NC2CCCCC2)nnc1-c1ccccc1F	-7.0%	-8.4%	1.6%	-5.8%	0.5%	-3.8%
